# Compound activity deposited in PubChem BioAssay by National Center for Advancing Translational Sciences (NCATS).
# IL-1B inflam inh = qHTS for Inhibitors of Inflammasome Signaling: IL-1-beta AlphaLISA Primary Screen; THP-1 LPS/ATP IL-1B secretion, AlphaLISA, 16 h; hits give low values; activity change, % at 57.5 µM; 360,000 compounds, 4.7% hits; AID 743279, 2014; in the data active = activity change below about -50%; inconclusive = mostly about -30% to -49%
#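 THP-1 cells pretreated 1 hr with compounds (up to 57.5 uM final), then stimulated with LPS (250 ng/mL final) plus ATP (1.25 mM final); secreted IL-1B measured by AlphaLISA after 16 hr, decreased signal indicating inhibition.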
# ELG1 repair inh = qHTS screen for small molecules that inhibit ELG1-dependent DNA repair in human embryonic kidney (HEK293T) cells expressing luciferase-tagged ELG1; HEK293T ELG1-luciferase reporter, luminescence, 16 h; DNA damage induced by 5-fluorouridine; Potency, µM (doses to about 46.1 µM), without a hit: at the top dose activity change, negative = inhibition, actives largely listed as inhibitors; 330,000 compounds, 2.3% hits; also: potency is read from the fitted curve at half-maximal effect; nearly all actives have a fitted effect of over 55% in size
#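 HEK293T cells expressing luciferase-tagged ELG1 (2,000/well) received 5-Fluorouridine plus compound or DMSO for 16 hr at 37 °C. Luciferase was read by ONE-Glo luminescence after 30 min at room temperature.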
# VP16 counter = VP16 counterscreen qHTS for inhibitors of ROR gamma transcriptional activity; Drosophila S2 Gal4-VP16 UAS-luciferase, luminescence, 20 h; Potency, µM (doses to about 53.6 µM), inactives show at the highest dose activity, negative = inhibition, most hits filed as inhibitors; 310,000 compounds, 3.5% hits; AID 2546, 2010;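 also: Gal4-VP16 expression switched on by copper sulfate through the metallothionein promoter; potency is read from the fitted curve at half-maximal effect; nearly all actives have a fitted effect of over 50% in size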
# DT40 TDP1 no CPT = qHTS for Inhibitors of human tyrosyl-DNA phosphodiesterase 1 (TDP1): qHTS in cells in absence of CPT | DT40 Tdp1-/- hTDP1 cells, no CPT, ATP luminescence, 48 h | Potency, µM (highest dose often 46.2 µM), for the others: at the top dose activity change, negative = growth inhibition, most hits filed as inhibitors | 420,000 compounds, 15% hits; also: potency is read from the fitted curve at half-maximal effect; nearly all actives have a fitted effect of over 55% in size
#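 Cells were dispensed at 400 per well, compounds added by pin tool, plates incubated ≥48 hr at 37 °C, then CellTiter-Glo added for 30 min at room temperature before luminescence reading. Line: DT40 Tdp1-/- complemented with hTDP1; camptothecin omitted.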
# TDP1 cell CPT = qHTS for Inhibitors of human tyrosyl-DNA phosphodiesterase 1 (TDP1): qHTS in cells in presence of CPT; chicken DT40 Tdp1-/-;hTDP1 cells + 20 nM CPT, ATP luminescence, 48 h; Potency, µM (top dose mostly 46.2 µM), inactives show at the highest dose activity change, negative = growth inhibition, actives largely listed as inhibitors; 420,000 compounds, 12% hits; AID 686979, 2013; also: potency is read from the fitted curve at half-maximal effect; nearly all actives have a fitted effect of over 55% in size
#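 Cell growth measured by CellTiter-Glo luminescence after a minimum 48 h, 37 C compound exposure with 20 nM CPT in Tdp1-knockout DT40 cells stably expressing hTDP1, seeded 400/well; qHTS titration format.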
# RORg inh = qHTS for inhibitors of ROR gamma transcriptional activity; Nuclear receptor ROR-gamma (Mus musculus), P51450; Drosophila S2 Gal4-RORgamma UAS-luciferase reporter, 20 h; Potency, µM (highest dose often 53.6 µM), without a hit: top-dose activity change, negative = inhibition, most hits filed as inhibitors; 310,000 compounds, 5.4% hits; AID 2551, 2010; also: potency is read from the fitted curve at half-maximal effect; nearly all actives have a fitted effect of over 60% in size
# Target sequence (P51450 whole entry, looked up, the tested form may be a part): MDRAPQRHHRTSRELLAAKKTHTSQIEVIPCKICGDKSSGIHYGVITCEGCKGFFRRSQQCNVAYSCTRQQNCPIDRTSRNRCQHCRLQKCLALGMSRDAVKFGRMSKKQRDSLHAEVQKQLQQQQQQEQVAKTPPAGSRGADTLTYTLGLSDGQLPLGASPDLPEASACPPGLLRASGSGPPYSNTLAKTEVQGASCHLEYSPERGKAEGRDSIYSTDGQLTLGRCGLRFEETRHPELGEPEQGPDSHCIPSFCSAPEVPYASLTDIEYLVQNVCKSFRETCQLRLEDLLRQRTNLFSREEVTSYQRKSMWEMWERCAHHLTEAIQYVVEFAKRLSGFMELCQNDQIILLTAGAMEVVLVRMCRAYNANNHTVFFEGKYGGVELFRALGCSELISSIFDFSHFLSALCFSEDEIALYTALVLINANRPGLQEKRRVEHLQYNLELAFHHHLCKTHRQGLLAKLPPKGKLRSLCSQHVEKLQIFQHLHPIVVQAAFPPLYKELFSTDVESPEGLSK
#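 Compounds are pin-transferred onto Drosophila Schneider cells expressing a copper-inducible Gal4–ROR gamma transactivation domain fusion. After 1 hr, copper sulfate is added to 700 uM final; luciferase is read 20 hr later.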
# An asterisk follows results filed as active; ? = inconclusive; nt = not tested or not shown; [ ] = another dose, or the depositor's remark. Compounds with a hit are over-represented: about 21% of the library has one in this group of screens. Unless noted, calls follow the shape of the dose curve; as a rule, active = well fitted curve in the direction sought with a large enough effect; inconclusive = small, poorly fitted or top-dose-only effect, or another doubt; inactive = no such curve, though single readings can be large; an effect the other way counts as inactive or inconclusive. % is scaled to controls: 0 for no effect and ±100 for the full control effect.
SMILES,IL-1B inflam inh,ELG1 repair inh,VP16 counter,DT40 TDP1 no CPT,TDP1 cell CPT,RORg inh
O=C(CC(Sc1ccccc1)c1cccs1)c1ccco1 (stereo not given),-70*,-7%,1%,26µM*,18µM*,?
O=C(N/N=C/c1ccc([N+](=O)[O-])s1)c1cccc(Br)c1,1,10µM*,1.3µM*,10µM*,9.2µM*,1.1µM*
CCOC(=O)C1=C(C)N(C)C(C)=C(C(=O)OCC)C1c1ccsc1,-15,-6%,24%,15µM*,?,-15%
CCN(c1ccccc1)c1nnc(NC(=O)Nc2ccc(Br)c(C)c2)s1,nt,nt,nt,4.1µM*,3.3µM*,nt
CC(=O)N1CCC[C@@]2(CCN(C(=O)Nc3cccc(C#N)c3)C2)C1,nt,nt,-3%,21%,1%,7%
CCS(=O)(=O)N1CCN=C1SCc1ccccc1,-1,-2%,-1%,1%,-1%,1%
CC(C)Oc1ccc(S(=O)(=O)N2CCOCC2)cc1NC(=O)c1cc([N+](=O)[O-])ccc1N1CCOCC1,-2,?,nt,9%,-1%,nt
COc1cc(-c2nccc3cc4c(cc23)OCO4)cc(OC)c1OC,21,nt,nt,4.6µM*,5.8µM*,nt
Cc1ccc(C)c(NC(=O)N2CCN3CCCCC3C2)c1 (stereo not given),nt,nt,nt,-1%,-3%,nt
c1ccc(C[C@H]2CN=C(Nc3ccccc3)N2CC2CCCCC2)cc1,?,2%,nt,?,16µM*,nt
O=C1c2cccc3c(N4CCCCC4)ccc(c23)C(=O)N1c1ccccc1O,-25,?,?,21µM*,13µM*,1%
CCOC(=O)c1c(CSc2ccsc2)n(C)c2cc(Br)c(O)c(CN(C)C)c12,-53*,-12%,-10%,23µM*,18µM*,-13%
Nc1ccc(SCc2cccnc2)cc1,9,-8%,-1%,-20%,-1%,6%
O=C(CCl)NCCCN(C(=O)C(Cl)Cl)c1ccc([N+](=O)[O-])cc1,0,?,-12%,13µM*,9.2µM*,-18%
Fc1cccc(CNc2ncnc3cc(Cl)ccc23)c1F,15,?,?,10µM*,16µM*,42%
CCOc1ccccc1C(=O)NCC(=O)NNC(=O)CN(C)S(=O)(=O)c1ccc(Cl)cc1,-4,?,nt,12µM*,21µM*,nt
Cc1ccc(-c2csc3nnc(SCC(=O)Nc4nsc(-c5ccccc5)n4)n23)cc1,-23,nt,-6%,23µM*,21µM*,13%
CCOCCCn1c(=NC(=O)c2cccs2)c(C#N)cc2c(=O)n3ccccc3nc21,52,-19%,-7%,-26%,-4%,-5%
Fc1ccccc1N1CCN(c2ncc3c(n2)CCN(Cc2cc(Br)cs2)C3)CC1,nt,nt,nt,-25%,?,nt
O=C(NCCO)C(=O)c1c(-c2ccccc2)cc2ccccn12,24,14%,-17%,0%,-3%,2%
CC(=O)N1CCN(C(=O)C(Cc2ccccc2)NC(=O)c2ccccc2)CC1 (stereo not given),2,12%,nt,-8%,-4%,nt
COC(=O)c1cc(CSc2nc3ccccc3[nH]2)oc1C,29,?,?,23µM*,15µM*,?
O=C(NO)c1ccccc1,nt,nt,2%,22µM*,24µM*,-11%
COc1cc2c(cc1OC)C(C)N(C(=O)Cn1ncc3c1-c1cc(C)ccc1OC3)CC2 (stereo not given),?,18µM*,1%,?,?,-16%
CCSc1ncc(Cl)c(C(=O)N2CCN(c3ccccc3OC)CC2)n1,nt,nt,nt,4.1µM*,3.3µM*,nt
SMILES,IL-1B inflam inh,ELG1 repair inh,VP16 counter,DT40 TDP1 no CPT,TDP1 cell CPT,RORg inh
COC(=O)CSc1nc(NCc2ccccc2)nc(N(C)C)n1,18,12%,0%[10 µM],-16%,-4%,44%
Cc1cn(C2CC(O)C(CO)O2)c(=O)n(Cc2ccccc2)c1=O (stereo not given),47,nt,nt,-23%,?,nt
CC(C)c1ccc(S(=O)(=O)N2CCN(C(=O)n3ccnc3)CC2)cc1,?,2%,nt,-1%,?,nt
COc1ccc2nc(NC(=O)c3nc(S(=O)(=O)Cc4ccc(C)cc4)ncc3Cl)sc2c1,nt,nt,nt,2.3µM*,1.6µM*,nt
CCOC(=O)c1c(CN(CC)CC)n(C)c2cc(Br)c(O)cc12,-5,?,-8%,?,-11%,7%
CCC(CC)c1nnc(NC(=O)Cc2c[nH]c3ccccc23)s1,1,nt,nt,23µM*,26µM*,nt
COc1ccc(C(CNC(=O)c2cccc(NS(=O)(=O)c3ccccc3)c2)N2CCCC2)cc1 (stereo not given),-3,nt,nt,?,?,nt
CC(=O)Nc1nc2ccc(NC(=O)c3ccco3)cc2s1,-25,?,10%,18µM*,?,3%
C[C@@H](C(=O)Nc1ccc2ccccc2c1)[C@H]1C[C@]1(C)[C@H](NC(=O)c1cccnc1)c1ccccc1,-6,18µM*,?,?,?,?
Cc1ccc(C)c(S(=O)(=O)N2CCN(C(=O)c3ccc(N4CCCC4)c([N+](=O)[O-])c3)CC2)c1,-30,21µM*,-2%,?,?,68%
